Twelve compounds from PubChem BioAssay (NCATS) can be followed below.

Records with an inconclusive call do not appear. The source made the active and inactive calls. Calls come from the whole dose curve; as a rule, active = well fitted inhibition curve with a large enough effect; inconclusive = small, poorly fitted or top-dose-only effect; inactive = flat fitted curve, though single readings scatter.

Holding throughout (assay): qHTS profiling for inhibitors of Plasmodium falciparum proliferation (AID 504749); note: nearly all actives have a fitted effect of over 60% in size
What all share (settings): P. falciparum in erythrocytes, SYBR Green DNA, 72 h; series mostly up to 28.7 µM
(In general: Quantitative high-throughput screening tests each substance at several concentrations.)

Test [1] deals with CP237. In outline:
(§1)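 In a 72 h erythrocytic culture (37 C, humidified, 5% CO2) at 2.5% hematocrit and 0.3% starting parasitemia, compounds were tested; SYBR Green I in detergent lysis buffer stained parasite DNA overnight.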

Test [2] relates to CP238. In outline:
as §1

For test [3], the system named is CP247. The essentials: as §1
The subject of test [4] is CP250. The essentials: as §1
For test [5], the system named is CP252. In outline:
as §1

Test [6] concerns CP256. In outline:
as §1

Test [7] concerns CP260. In outline: as §1
Test [8] concerns CP262. The essentials:
as §1

In test [9] the test system is CP265. In outline: as §1
Test [10] deals with CP266. In outline: as §1
In test [11] the test system is CP268. The essentials:
as §1

For test [12], the system named is CP269. In outline:
as §1

Test [13] deals with CP286. In outline:
as §1

Test [14] concerns CP291. The essentials:
as §1

Test [15] deals with CP297. In outline: as §1
Test [16] relates to CP305. The essentials:
as §1

Test [17] deals with CP315. The essentials:
as §1

For test [18], the system named is CP325. In outline:
as §1

In test [19] the test system is CP329. The essentials:
as §1

For test [20], the system named is CP335. The essentials: as §1
Potency is the fitted concentration of half-maximal effect.

With `CN(C)c1ccc2nc3ccc(=[N+](C)C)cc-3sc2c1`, the Potency in test [1] is 12.6 nM (active); in test [2] it was 100 nM (active); in test [3], 141 nM (active); in test [4], 141 nM (active); in test [5] it was 89.1 nM (active); in test [6], 63.1 nM (active). Also, the Potency was 25.1 nM (active) in test [7]; 19 nM (active) in test [8]; 89.1 nM (active) in [9]; 75.7 nM (active) in test [10]; 37.9 nM (active) in test [11]; 84.9 nM (active) in [12]. The Potency in [13] is 12.6 nM (active); in test [14], 53.6 nM (active); in test [15], 67.5 nM (active); in test [16], 21.3 nM (active); in test [17], 151 nM (active); in test [18], 47.8 nM (active). The Potency is 60.1 nM (active) in [19] and 37.9 nM (active) in test [20].

As to `CC(S)C(=O)NCC(=O)O` (stereo not given), the Potency result in [1], in test [2], in test [3], in test [4], in test [5] and in [6] was “inactive” each time. The Potency entry in [7], in test [8], in test [9], in [10], in test [11] and in [12] was “inactive” in each case. The Potency entry in [13], in [14], in test [15], in test [16], in test [17] and in test [18] was “inactive” each time. The Potency result in test [19] and in [20] was “inactive” each time.

Consider `CS(=O)(=O)OCCCCOS(C)(=O)=O`, for which the Potency entry in test [1], in test [2], in test [3], in test [4], in test [5] and in test [6] was “inactive” throughout. Also, the Potency entry in [7], in test [8], in test [9], in test [10], in [11] and in test [12] was “inactive” each time. The Potency result in test [13], in test [14], in [15], in [16], in test [17] and in test [18] was “inactive” in each case. For the same compound, the Potency entry in test [19] and in test [20] was “inactive” each time.

Regarding `CCOc1cc(CC(=O)N[C@@H](CC(C)C)c2ccccc2N2CCCCC2)ccc1C(=O)O`, the Potency result in [1], in test [2], in test [3], in test [4], in [5] and in test [6] was “inactive” in each case. Besides, the Potency entry in test [7], in [8], in test [9], in test [10], in [11] and in [12] was “inactive” in each case. Further, the Potency result in test [13], in test [14], in test [15], in test [16], in test [17] and in test [18] was “inactive” in each case. The Potency entry in [19] and in test [20] was “inactive” throughout.

Regarding `CN1C(C(=O)Nc2ccccn2)=C(O)c2sccc2S1(=O)=O`, the Potency result in test [1], in [2], in [3], in [4], in test [5] and in test [6] was “inactive” throughout. In addition, the Potency entry in test [7], in test [8], in test [9], in test [10], in test [11] and in test [12] was “inactive” throughout. Also, the Potency result in test [13], in [14], in test [15], in test [16], in [17] and in test [18] was “inactive” throughout. For the same compound, the Potency result in test [19] and in [20] was “inactive” in each case.

As to `O=P(O)(O)C(O)(Cn1ccnc1)P(=O)(O)O`, the Potency result in test [1], in [2], in test [3], in [4], in test [5] and in test [6] was “inactive” each time. The Potency entry in test [7], in test [8], in [9], in [10], in test [11] and in test [12] was “inactive” throughout. Further, the Potency result in [13], in test [14], in test [15], in test [16], in test [17] and in test [18] was “inactive” throughout. Also, the Potency result in test [19] and in test [20] was “inactive” each time.

Turning to `Cc1ccc(C)c(OCCCC(C)(C)C(=O)O)c1`, the Potency entry in test [1], in [2], in test [3], in [4], in test [5] and in test [6] was “inactive” each time. In addition, the Potency result in test [7], in test [8], in test [9], in [10], in test [11] and in [12] was “inactive” throughout. Moreover, the Potency result in test [13], in test [14], in test [15], in test [16], in test [17] and in test [18] was “inactive” each time. Moreover, the Potency result in test [19] and in [20] was “inactive” each time.

As to `CCOC(=O)c1c(C)n(C)c2ccc(O)cc12`, the Potency result in test [1], in test [2], in [3], in [4], in test [5] and in test [6] was “inactive” throughout. For the same compound, the Potency entry in [7], in test [8], in [9], in test [10], in test [11] and in test [12] was “inactive” throughout. Also, the Potency entry in test [13], in test [14], in [15], in test [16], in [17] and in test [18] was “inactive” throughout. The Potency result in test [19] and in test [20] was “inactive” each time.

Take `Nc1ccn([C@@H]2O[C@H](CO)[C@@H](O)C2O)c(=O)n1` (stereo not given in full): the Potency result in test [1], in test [2], in [3], in [4], in test [5] and in [6] was “inactive” each time. For the same compound, the Potency entry in test [7], in test [8], in [9], in test [10], in test [11] and in [12] was “inactive” in each case. Moreover, the Potency entry in test [13], in [14], in test [15], in test [16], in test [17] and in test [18] was “inactive” in each case. The Potency result in test [19] and in test [20] was “inactive” throughout.

On to `CC1(C)NC(=O)N(c2ccc([N+](=O)[O-])c(C(F)(F)F)c2)C1=O`, for which the Potency result in test [1], in test [2], in test [3], in [4], in [5] and in [6] was “inactive” each time. Further, the Potency entry in test [7], in [8], in [9], in test [10], in test [11] and in test [12] was “inactive” each time. Moreover, the Potency entry in [13], in test [14], in [15], in [16], in [17] and in test [18] was “inactive” in each case. For the same compound, the Potency result in test [19] and in [20] was “inactive” each time.

For `O=C(O)CCNC(=O)c1ccc(N=Nc2ccc(O)c(C(=O)O)c2)cc1`, the Potency entry in test [1], in test [2], in test [3], in test [4], in test [5] and in test [6] was “inactive” each time. Moreover, the Potency entry in test [7], in [8], in [9], in test [10], in [11] and in [12] was “inactive” in each case. For the same compound, the Potency result in test [13], in test [14], in [15], in [16], in test [17] and in [18] was “inactive” throughout. In addition, the Potency entry in test [19] and in [20] was “inactive” each time.

Regarding `O=C(NC(Cc1cc(=O)[nH]c2ccccc12)C(=O)O)c1ccc(Cl)cc1` (stereo not given), the Potency entry in [1], in [2], in test [3], in [4], in test [5] and in [6] was “inactive” in each case. Also, the Potency result in [7], in [8], in test [9], in [10], in [11] and in [12] was “inactive” each time. The Potency entry in test [13], in test [14], in test [15], in test [16], in [17] and in test [18] was “inactive” each time. Also, the Potency entry in test [19] and in test [20] was “inactive” each time.
